Bioassay records as filed in PubChem.
NALP1 yeast inh – NALP1 inflammasome inhibitors in reconstituted yeast, colorimetric, S. cerevisiae, triplicate retest; AID 2071, 2009; inhibition, % at 10 µM; S. cerevisiae NALP1/ASC/caspase-1 growth, X-gal OD620, 72 h; hit rate 0.61% among 280,000; in the data active = inhibition mostly above about 24%, no sharp cut-off; inactive = mostly below about 32%
Rce1 inhib – yeast Rce1p protease inhibitors, primary screen, biochemical, fluorescence, cell-free homogeneous; CAAX prenyl protease 2 (Saccharomyces cerevisiae (strain ATCC 204508 / S288c)), Q03530; yeast membranes, quenched prenylated peptide cleavage fluorescence; calls only; hit rate 0.27% among 290,000; AID 2563, 2010;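 active = fall in fluorescence gain of 50% or more versus controls, with final raw signal at or below 3038400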
V-ATPase pHluor – regulators of yeast V-ATPase proton pumping, primary screen, pHLuorin cytosolic pH fluorescence. hit rate 0.37% among 350,000. S. cerevisiae. response, % at 10 µM; in the data active = response mostly above about 7.3%, no sharp cut-off; inactive = mostly below about 5.4%; note: actives read high
PERK inhibitor – block of dimerizer-induced PERK translation repression, primary screen, PERK inhibitor project, CHO PERK-DD cells, SEAP luminescence, HTS | Eukaryotic translation initiation factor 2-alpha kinase 3 (Homo sapiens), Q9NZJ5 | AID 1416, 2008 | hit rate 0.17% among 220,000 | inhibition, % at 5.6 µM | CHO PERK-DD fusion, SEAP luminescence translation reporter;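 active = inhibition above the mean inhibition of all tested compounds plus 3 SD, set separately per screening campaign, cut at about 2.9% in these data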;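 note: PERK kinase domain activated by AP20187 dimerizer at 100 nM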
NALP3 yeast inh – NALP3 inflammasome inhibitors in reconstituted yeast, primary screen, luminescence, uHTS; Yeast reconstituted NLRP3/ASC/caspase-1, beta-gal luminescence, 24 h; inhibition, % at 10 µM; hit rate 0.39% among 330,000; AID 2825, 2010;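 active = inhibition of 50% or more; inactive = inhibition below 50%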
CR mimetic SO – reduction of superoxide in aged yeast, primary screen, HTS | S. cerevisiae aged cells, superoxide DHE fluorescence; stronger effect = lower value | superoxide response (% of plate mean), % at 10 µM | hit rate 0.18% among 330,000;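 active = superoxide response under a set limit, about three screen SD below normal, cut at about 65% in these data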;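 note: yeast aged for seven days with compound at 30 °C before DHE staining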
VATPase regulator – yeast V-ATPase proton pumping modulators, confirmation, S. cerevisiae, pH-sensitive GFP, second cherry-pick; shares compounds with V-ATPase pHluor; S. cerevisiae pHLuorin cytosolic pH, V-ATPase proton transport; response, % at 10 µM; hit rate 2% among 980; AID 602197, 2012; in the data active = response above about 24%
Hits are given with their value. An excerpt weighted towards active compounds, which were near 1.6% of everything screened.

Screening O=C(CN1CCN(CC(=O)Nc2ccc3c(c2)OC2(CCCCC2)O3)CC1)Nc1cccc(F)c1 returned V-ATPase pHluor inactive.
Screening COc1ccc(-c2cccc(-c3cc(=O)oc4cc(OC)c(OC)c(OC)c34)c2)cc1 returned V-ATPase pHluor 8.2, CR mimetic SO inactive and VATPase regulator inactive.
CC/C(C)=N\NC(=O)CNC(=O)c1ccc(Cl)cc1Cl was read as NALP1 yeast inh inactive, Rce1 inhib inactive, V-ATPase pHluor 12, PERK inhibitor inactive, NALP3 yeast inh inactive, CR mimetic SO inactive and VATPase regulator inactive.
`CCc1ccccc1OCC(=O)Nc1cccc(S(=O)(=O)NC2=NCCC2)c1` gave V-ATPase pHluor 9.5, NALP3 yeast inh inactive, CR mimetic SO inactive and VATPase regulator inactive.
CN1/C(=C\C(=O)c2cccs2)C(C)(C)c2ccccc21 was read as NALP1 yeast inh inactive, Rce1 inhib inactive, V-ATPase pHluor inactive, PERK inhibitor inactive, NALP3 yeast inh inactive and CR mimetic SO inactive.
For CCC1S/C(=N/N=C/c2ccco2)N(Cc2ccccc2)C1=O (stereo unspecified) the results were NALP1 yeast inh inactive, Rce1 inhib inactive, V-ATPase pHluor 60, PERK inhibitor inactive, NALP3 yeast inh inactive, CR mimetic SO inactive and VATPase regulator inactive.
CC1CCCCC12NC(=O)N(CC(=O)Nc1cccnc1)C2=O (stereo unspecified) was read as V-ATPase pHluor inactive.
O=C(COC(=O)c1ccc(O)cc1)Nc1cccc(S(=O)(=O)NC2=NCCC2)c1 was read as V-ATPase pHluor inactive, NALP3 yeast inh inactive and CR mimetic SO inactive.
For CC(=O)c1c(C)[nH]c(C(=O)OCC(=O)NCc2ccccc2)c1C the results were V-ATPase pHluor inactive.
For Cn1c(N)c(C(=O)COC(=O)CC(NC(N)=O)c2ccc(Cl)cc2)c(=O)n(C)c1=O (stereo unspecified) the results were V-ATPase pHluor inactive and NALP3 yeast inh inactive.
For COc1ccc(S(=O)(=O)N(C)C[C@@H]2Oc3cc(Br)ccc3S(=O)(=O)N([C@H](C)CO)C[C@@H]2C)cc1 the results were V-ATPase pHluor inactive.
`O=C(Nc1ccc2[nH]c(=O)[nH]c2c1)c1cccc([N+](=O)[O-])c1` gave NALP1 yeast inh inactive, Rce1 inhib inactive, V-ATPase pHluor 8.9, NALP3 yeast inh inactive, CR mimetic SO inactive and VATPase regulator inactive.
`FC(F)Oc1ccc(NC(=S)NCc2nc3ccccc3[nH]2)cc1` gave NALP1 yeast inh inactive, Rce1 inhib inactive, V-ATPase pHluor inactive, PERK inhibitor inactive, NALP3 yeast inh inactive and CR mimetic SO inactive.
For O=C(Cc1ccc2c(c1)OCCO2)N1CCN(S(=O)(=O)c2ccccc2C(F)(F)F)CC1 the results were NALP1 yeast inh inactive, Rce1 inhib inactive, V-ATPase pHluor 12, PERK inhibitor inactive, NALP3 yeast inh inactive, CR mimetic SO inactive and VATPase regulator inactive.
`O=C(c1cccc(S(=O)(=O)N2CCOCC2)c1)N1CCN(c2ncccn2)CC1` gave V-ATPase pHluor inactive.
`Cc1nc2cc3c(=O)n(C)cnc3cc2n1Cc1ccccc1` gave V-ATPase pHluor inactive.
Screening CC1=C(C(=O)N(C)C)CC(CC(=O)NC2CCCC2)C(=O)N1Cc1ccccc1 (stereo unspecified) returned V-ATPase pHluor inactive.
For CC(=O)c1cc2c(cc1NC(=O)CSc1nnc(C3CC3)n1C)OCO2 the results were V-ATPase pHluor inactive.
`CC(=O)c1nnn(-c2cccc(C#N)c2)c1C` gave Rce1 inhib inactive, V-ATPase pHluor 13, PERK inhibitor inactive, NALP3 yeast inh inactive, CR mimetic SO inactive and VATPase regulator inactive.
Screening Nc1nc(-c2ccccc2)c(-c2ccccc2)s1 returned NALP1 yeast inh inactive, Rce1 inhib inactive, V-ATPase pHluor inactive, PERK inhibitor inactive, NALP3 yeast inh inactive and CR mimetic SO inactive.
Screening CCOc1ccc(NC(=S)NCc2nc3ccccc3[nH]2)cc1 returned NALP1 yeast inh inactive, Rce1 inhib inactive, V-ATPase pHluor 11, PERK inhibitor inactive, NALP3 yeast inh inactive, CR mimetic SO inactive and VATPase regulator inactive.
Screening CC(=O)Nc1ccc(C=C(C#N)c2ccc(C)cc2)cc1 returned V-ATPase pHluor inactive.
Cc1ccsc1-c1nc(CN2CCN(C)C(=O)[C@@H]2C)c(C)o1 was read as NALP1 yeast inh inactive, Rce1 inhib inactive, V-ATPase pHluor inactive, PERK inhibitor inactive, NALP3 yeast inh inactive and CR mimetic SO inactive.
`O=C(CN1CCc2ccccc2C1)Nc1ccccc1N1CCCCCC1` gave NALP1 yeast inh inactive, Rce1 inhib inactive, V-ATPase pHluor 16, PERK inhibitor inactive, NALP3 yeast inh inactive, CR mimetic SO inactive and VATPase regulator inactive.
For Cc1ccccc1NC(=O)C(C)SCc1ccccc1 (stereo unspecified) the results were NALP1 yeast inh inactive, Rce1 inhib inactive, V-ATPase pHluor inactive, NALP3 yeast inh inactive and CR mimetic SO inactive.
Screening COc1ccccc1NC(=O)Cc1nc(=O)[nH]c(=O)[nH]1 returned V-ATPase pHluor inactive.
Screening CCCCCc1ccc(OCCC[n+]2ccccc2)c(CCCCC)c1 returned NALP1 yeast inh inactive, Rce1 inhib inactive, V-ATPase pHluor inactive, PERK inhibitor inactive, NALP3 yeast inh inactive and CR mimetic SO inactive.
CC(=O)OC(C(=O)N1CCN(c2ccccc2F)CC1)c1ccccc1 (stereo unspecified) was read as NALP1 yeast inh inactive, V-ATPase pHluor 12, PERK inhibitor inactive, NALP3 yeast inh inactive, CR mimetic SO inactive and VATPase regulator inactive.
Cc1onc(-c2ccccc2)c1C(=O)NC1CCCCC1C (stereo unspecified) was read as V-ATPase pHluor 9.2 and VATPase regulator inactive.
`CCCCN(C)CCCNC(=O)CN1C(=O)CSc2ccc(S(=O)(=O)N3CCOCC3)cc21` gave NALP1 yeast inh inactive, V-ATPase pHluor 9.5, PERK inhibitor inactive, NALP3 yeast inh inactive, CR mimetic SO inactive and VATPase regulator inactive.
Screening CC(=O)Nc1ccc2nc(CN3CCN(Cc4ccc(F)cc4)C(CCO)C3)ccc2c1 (stereo unspecified) returned NALP1 yeast inh inactive, Rce1 inhib inactive, V-ATPase pHluor 11, PERK inhibitor inactive, NALP3 yeast inh inactive, CR mimetic SO inactive and VATPase regulator inactive.
Screening O=C(Nc1ccccc1C(=O)Nc1ccncc1)c1cccc([N+](=O)[O-])c1 returned NALP1 yeast inh inactive, Rce1 inhib inactive, V-ATPase pHluor 13, NALP3 yeast inh inactive, CR mimetic SO inactive and VATPase regulator inactive.
Nc1nc(=S)ss1 was read as V-ATPase pHluor inactive.
